Test results reported in the supplement of paper PMC4723716.
± gives the uncertainty stated by the source. Over roughly 9,900 compounds, “viability index relative to DMSO control” has its median near 1; the lowest 2% begin near 0.85. The sample as a whole holds a higher share of the lowest values than the screen did.

Tested on: Plasmodium falciparum NF54 stage V gametocytes
Experiment: viability index relative to DMSO control (fraction); higher = less gametocyte killing
Settings: 2.5 µM, incubation time: 72 h
In short: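 In 1,536-well plates, 10 µl of serum-free medium holding P. falciparum NF54 stage V gametocytes (0.75% gametocytemia, 1.25% hematocrit) received compound at 2.5 µM for 72 hr at 37°C in low oxygen. After one to two hours with 3 µl of 2.5 µM MitoTracker Red CMXRos containing 0.13% saponin, red particles of 20–70 µm2 were counted in a single field per well. Viability index is reported as the particle count over the plate mean of wells treated with solvent only.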

[1] = library set: Broad Institute DOS
[2] = library set: Broad Institute Blood Stage

| SMILES | viability index [1] | viability index [2] |
| --- | --- | --- |
| O=C(C[C@H]1CC[C@H]2[C@@H](COC[C@H](O)CN2Cc2nccs2)O1)N1CCC(Cc2ccccc2)CC1 | 1.03 ± 0.078 |  |
| COc1ccccc1CN1[C@@H]2CNC[C@H]1[C@@H]2c1ccc(-c2cccnc2)cc1 | 1.09 ± 0.1 |  |
| C[C@@H]1CN([C@@H](C)CO)C(=O)c2c(c3ccccc3n2C)-c2ccccc2CO[C@@H]1CN(C)Cc1cccc(C(F)(F)F)c1 | 0.839 ± 0.039 |  |
| CO[C@H](CN(C)Cc1ccc2c(c1)OCO2)[C@H](C)CN(C(=O)c1ccccc1)[C@@H](C)CO | 1.067 ± 0.0074 |  |
| C[C@@H]1CN([C@@H](C)CO)C(=O)c2c(c3ccccc3n2C)-c2ccccc2CO[C@@H]1CN(C)C(=O)Nc1ccccc1C(F)(F)F | 0.955 ± 0.039 |  |
| C[C@H](CO)N1C[C@H](C)[C@@H](CN(C)S(=O)(=O)c2ccc(Cl)cc2)OCCCC[C@H](C)Oc2ccc(NC(=O)Nc3ccc(C(F)(F)F)cc3)cc2C1=O | 1.1 ± 0.11 |  |
| CCS(=O)(=O)Nc1ccc2c(c1)C(=O)N(C)[C@@H]1CC[C@H](CC(=O)NC3CCCCC3)O[C@@H]1CO2 | 0.905 ± 0.12 |  |
| CCCC#Cc1ccc2c(c1)O[C@H](CN(C)Cc1ccccn1)[C@@H](C)CN([C@@H](C)CO)S2(=O)=O | 1.02 ± 0.084 |  |
| C[C@@H]1CN([C@@H](C)CO)C(=O)c2c(c3ccccc3n2C)-c2ccccc2CO[C@H]1CN(C)C(=O)Nc1ccccc1C(F)(F)F | 0.805 ± 0.084 |  |
| CCCC#Cc1ccc2c(c1)O[C@H](CN(C)Cc1ccccn1)[C@H](C)CN([C@@H](C)CO)S2(=O)=O | 0.847 ± 0.015 |  |
| C[C@@H]1CN([C@@H](C)CO)C(=O)c2c(c3ccccc3n2C)-c2ccccc2CO[C@H]1CN(C)S(=O)(=O)c1ccc([N+](=O)[O-])cc1 | 0.93 ± 0.086 |  |
| CCCC#Cc1ccc2c(c1)O[C@@H](CN(C)Cc1ccccn1)[C@@H](C)CN([C@@H](C)CO)S2(=O)=O | 0.884 ± 0.045 |  |
| O=C(CC1CC1)N1CC(=O)N2[C@H](C1)[C@H](c1ccc(C#Cc3cccc(F)c3)cc1)[C@@H]2CO | 0.974 ± 0.063 |  |
| COc1ccc([C@H]2C/C=C/C[C@H](C)Oc3ccccc3C(=O)N(C)[C@@H](Cc3ccccc3)C(=O)N2)c(OC)c1.COc1ccc([C@H]2C/C=C\C[C@H](C)Oc3ccccc3C(=O)N(C)[C@@H](Cc3ccccc3)C(=O)N2)c(OC)c1 | 0.861 ± 0.046 |  |
| N#Cc1cccc(-c2ccc([C@@H]3[C@@H](CO)N4CCCCN(Cc5ccccc5F)C[C@H]34)cc2)c1 | 0.889 ± 0.028 |  |
| COc1cccc(S(=O)(=O)N(C)C[C@@H]2Oc3cc(Br)ccc3S(=O)(=O)N([C@@H](C)CO)C[C@@H]2C)c1 | 1.07 ± 0.041 |  |
| C[C@H]1CN([C@@H](C)CO)C(=O)c2cccc(NC(=O)C3CCOCC3)c2O[C@@H]1CN(C)C(=O)Nc1cccc2ccccc12 | 1.03 ± 0.11 |  |
| CN(C)C(=O)c1cccc(-c2ccc([C@@H]3[C@H]4CN(C(=O)C5CCC5)CC(=O)N4[C@H]3CO)cc2)c1 | 0.9976 ± 0.0084 |  |
| Cc1noc(C)c1S(=O)(=O)N(C)C[C@H]1OCc2ccccc2-c2c(n(C)c3ccccc23)C(=O)N([C@H](C)CO)C[C@H]1C | 0.948 ± 0.025 |  |
| C[C@@H]1CN([C@H](C)CO)S(=O)(=O)c2ccc(C#Cc3cccc(F)c3)cc2O[C@H]1CN(C)S(=O)(=O)c1cn(C)cn1 | 0.803 ± 0.052 |  |
| COc1ccc(-c2ccccc2[C@@H]2[C@@H](CO)N(C(=O)NC(C)C)[C@H]2C#N)cc1 | 1.1 ± 0.063 |  |
| C[C@@H]1CN([C@@H](C)CO)S(=O)(=O)c2ccc(C#Cc3cccc(F)c3)cc2O[C@H]1CN(C)S(=O)(=O)c1cn(C)cn1 | 0.9366 ± 0.0027 |  |

| SMILES | viability index [1] | viability index [2] |
| --- | --- | --- |
| Cc1ccc(S(=O)(=O)N(C)C[C@H]2Oc3cc(C#CC4CCCC4)ccc3S(=O)(=O)N([C@@H](C)CO)C[C@H]2C)cc1 | 0.713 ± 0.03 |  |
| CC(=O)N1CC2(C1)[C@@H](c1ccc(-c3ccc(F)cc3)cc1)[C@@H](CO)N2CC1CC1 | 1.08 ± 0.023 |  |
| O=C(C1CCOCC1)N1C[C@@H]2[C@H](c3ccccc31)[C@@H](CO)N2C(=O)Cc1ccccn1 | 1.06 ± 0.053 |  |
| COc1ccccc1S(=O)(=O)N(C)C[C@@H]1Oc2cc(/C=C/c3ccccc3)ccc2S(=O)(=O)N([C@H](C)CO)C[C@H]1C |  | 0.808 ± 0.032 |
| C[C@@H]1CN([C@H](C)CO)S(=O)(=O)c2ccc(C#Cc3cccc(F)c3)cc2O[C@@H]1CN(C)S(=O)(=O)c1cn(C)cn1 | 1.01 ± 0.055 |  |
| C[C@H]1CN([C@@H](C)CO)C(=O)c2c(c3ccccc3n2C)-c2ccccc2CO[C@H]1CN(C)Cc1cccc(C(F)(F)F)c1 | 0.952 ± 0.02 |  |
| C[C@H](CO)N1C[C@H](C)[C@@H](CN(C)S(=O)(=O)c2ccc([N+](=O)[O-])cc2)OCc2ccccc2-c2c(n(C)c3ccccc23)C1=O | 0.896 ± 0.046 |  |
| C[C@H]1CN([C@@H](C)CO)S(=O)(=O)c2ccc(-c3ccncc3)cc2O[C@H]1CN(C)S(C)(=O)=O | 1.023 ± 0.0035 |  |
| COc1ccc(S(=O)(=O)Nc2ccc3c(c2)[C@H]2C[C@H](CC(=O)N(C)C)O[C@@H](CO)[C@H]2O3)cc1 | 1.11 ± 0.014 |  |
| C[C@H](CO)N1C[C@H](C)[C@H](CN(C)S(=O)(=O)c2ccc(C(F)(F)F)cc2)OCc2ccccc2-c2c(n(C)c3ccccc23)C1=O |  | 0.693 ± 0.051 |
| C[C@H]1CN([C@@H](C)CO)C(=O)c2c(c3ccccc3n2C)-c2ccccc2CO[C@@H]1CN(C)C(=O)Nc1ccccc1C(F)(F)F | 1.009 ± 0.0034 |  |
| C/C=C/c1ccc([C@H]2[C@H]3CNC[C@@H]2N3C(=O)Nc2ccc3c(c2)OCO3)cc1 | 1.05 ± 0.093 |  |
| C[C@@H]1CN([C@H](C)CO)C(=O)c2cc(NS(=O)(=O)c3cn(C)cn3)ccc2O[C@@H](C)CCCCO[C@@H]1CN(C)Cc1ccc2c(c1)OCO2 | 1.15 ± 0.07 |  |
| C[C@@H]1CN([C@@H](C)CO)S(=O)(=O)c2ccc(C#Cc3cccc(F)c3)cc2O[C@@H]1CN(C)S(=O)(=O)c1cn(C)cn1 | 0.9512 ± 0.0018 |  |
| Cc1ccc(S(=O)(=O)N(C)C[C@H]2Oc3cc(C#CC4CCCC4)ccc3S(=O)(=O)N([C@H](C)CO)C[C@H]2C)cc1 | 0.8771 ± 0.0037 |  |
| CCCN(C)C[C@@H]1Oc2cc(/C=C/c3ccccc3)ccc2S(=O)(=O)N([C@@H](C)CO)C[C@H]1C | 1.102 ± 0.0059 |  |
| COc1ccc2c3c([nH]c2c1)[C@@H](CO)N(C[C@]31CCN(CC1)S(C)(=O)=O)C(=O)NC1CCCC1 | 1.01 ± 0.02 |  |
| Cc1noc(C)c1S(=O)(=O)N(C)C[C@@H]1OCCCC[C@H](C)Oc2ccc(NC(=O)CCC(F)(F)F)cc2C(=O)N([C@@H](C)CO)C[C@H]1C | 1.03 ± 0.09 |  |
| COc1ccc2c3c([C@@H](CO)N(Cc4ccncc4)C[C@]33CN(C3)C(=O)Nc3cccc(F)c3)n(C)c2c1 | 1 ± 0.16 |  |
| Cc1ccc(S(=O)(=O)N(C)C[C@@H]2Oc3cc(C#CC4CCCC4)ccc3S(=O)(=O)N([C@@H](C)CO)C[C@H]2C)cc1 | 0.648 ± 0.17 |  |
| O=C(C[C@@H]1C=C[C@@H](NC(=O)c2ccc3c(c2)OCO3)[C@@H](CO)O1)NC1Cc2ccccc2C1 | 0.963 ± 0.11 |  |
| C[C@@H]1CN([C@@H](C)CO)C(=O)c2c(c3ccccc3n2C)-c2ccccc2CO[C@H]1CN(C)Cc1cccc(C(F)(F)F)c1 | 0.932 ± 0.15 |  |

| SMILES | viability index [1] | viability index [2] |
| --- | --- | --- |
| O=S(=O)(c1cccc(F)c1)N1[C@@H]2CNC[C@H]1[C@H]2c1ccc(-c2ccccc2F)cc1 | 1.06 ± 0.051 |  |
| Cc1ccc(S(=O)(=O)N(C)C[C@@H]2Oc3cc(C#CC4CCCC4)ccc3S(=O)(=O)N([C@H](C)CO)C[C@H]2C)cc1 | 0.766 ± 0.091 |  |
| COc1cccc(S(=O)(=O)N(C)C[C@H]2Oc3cc(Br)ccc3S(=O)(=O)N([C@@H](C)CO)C[C@H]2C)c1 | 0.978 ± 0.026 |  |
| COc1ccccc1S(=O)(=O)N1[C@@H]2CNC[C@H]1[C@@H]2c1ccc(-c2ccncc2)cc1 | 1.06 ± 0.032 |  |
| Cc1ccc(S(=O)(=O)N(C)C[C@@H]2Oc3cc(C#CC4CCCC4)ccc3S(=O)(=O)N([C@H](C)CO)C[C@@H]2C)cc1 | 0.943 ± 0.17 |  |
| Cc1ccc(S(=O)(=O)N(C)C[C@@H]2Oc3cc(C#CC4CCCC4)ccc3S(=O)(=O)N([C@@H](C)CO)C[C@@H]2C)cc1 | 0.837 ± 0.055 |  |
| C[C@H](CO)N1C[C@H](C)[C@H](CN(C)S(=O)(=O)c2ccc([N+](=O)[O-])cc2)OCc2ccccc2-c2c(n(C)c3ccccc23)C1=O | 0.969 ± 0.015 |  |
| C[C@H]1CN([C@@H](C)CO)S(=O)(=O)c2ccc(C#Cc3cccc(F)c3)cc2O[C@@H]1CN(C)S(=O)(=O)c1cn(C)cn1 | 0.985 ± 0.049 |  |
| COc1cccc(-c2ccccc2[C@@H]2[C@H](C#N)N(C(=O)c3ccccn3)[C@H]2CO)c1 | 1.1 ± 0.072 |  |
| Cc1ccc(S(=O)(=O)N(C)C[C@H]2Oc3cc(C#CC4CCCC4)ccc3S(=O)(=O)N([C@H](C)CO)C[C@@H]2C)cc1 | 0.676 ± 0.26 |  |
| CCCN(C)C[C@H]1Oc2cc(/C=C/c3ccccc3)ccc2S(=O)(=O)N([C@H](C)CO)C[C@@H]1C | 1.02 ± 0.016 |  |
| Cc1ccc(S(=O)(=O)Nc2ccc3c(c2)C(=O)N([C@@H](C)CO)C[C@@H](C)[C@H](CN(C)S(=O)(=O)c2cccs2)OCCCC[C@@H](C)O3)cc1 | 1.13 ± 0.086 |  |
| COc1ccc2c3c([nH]c2c1)[C@@H](CO)N(C[C@]31CN(C1)C(=O)NC(C)C)C(=O)C1CCOCC1 | 1.03 ± 0.045 |  |
| C[C@H]1CN([C@@H](C)CO)C(=O)c2cc(NS(=O)(=O)c3cn(C)cn3)ccc2O[C@@H]1CN(C)C(=O)Nc1cccc2ccccc12 | 0.954 ± 0.24 |  |
| O=C(C[C@@H]1C=C[C@@H](NC(=O)Nc2ccc3c(c2)OCO3)[C@@H](CO)O1)NCCCN1CCOCC1 | 1.02 ± 0.075 |  |
| O=C(C[C@@H]1CC[C@H](NC(=O)C2CC2)[C@H](CO)O1)Nc1ccccc1 | 0.916 ± 0.036 |  |
| C[C@@H]1CN([C@@H](C)CO)C(=O)c2c(c3ccccc3n2C)-c2ccccc2CO[C@@H]1CN(C)S(=O)(=O)c1ccc([N+](=O)[O-])cc1 | 0.998 ± 0.098 |  |
| CN1C(=O)c2cc(NC(=O)c3cnccn3)ccc2OC[C@@H]2O[C@H](CC(=O)N[C@@H]3CCN(Cc4ccccc4)C3)CC[C@H]21 | 1.05 ± 0.031 |  |
| C[C@H]1CN([C@@H](C)CO)S(=O)(=O)c2ccc(C#Cc3cccc(F)c3)cc2O[C@H]1CN(C)S(=O)(=O)c1cn(C)cn1 | 1.04 ± 0.054 |  |
| C[C@H]1CN([C@@H](C)CO)C(=O)c2c(c3ccccc3n2C)-c2ccccc2CO[C@H]1CN(C)S(=O)(=O)c1ccc(C(F)(F)F)cc1 |  | 0.705 ± 0.04 |
| C[C@@H]1CN([C@H](C)CO)C(=O)CCCn2nncc2CO[C@@H]1CN(C)S(=O)(=O)c1ccc2c(c1)OCCCO2 | 1.025 ± 0.0016 |  |
